Bioassay records from PubChem.
TsaE inh – inhibitors of E. coli YjeE (TsaE); P0AF67; purified YjeE enzyme, qHTS inhibition assay; Potency, µM; hit rate 0.05% among 71,000
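Fluorescence polarization of a BODIPY Texas Red–ADP probe (2 uM) bound to purified YjeE (10 uM) was read after 15 min room-temperature incubation with compounds. Loss of polarization marks inhibitors; ADP serves as titrated control.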
BRCT inh green – inhibitors of human BRCA1 BRCT-phosphoprotein interaction (green fluorophore) | P38398 | BRCA1 BRCT-phosphopeptide binding, green fluorescence polarization | Potency, µM (titrated, usually from 76.9 µM), inactives show at the top dose activity change, negative = inhibition, usual class: inhibitors | hit rate 0.05% among 75,000 | AID 875;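 note: potency is the fitted concentration of half-maximal effect; plate controls were peptide without protein for full effect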
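Compounds were incubated for 12 min at room temperature with a complex of 100 nM fluorescein-tagged pBACH1 decapeptide and 250 nM His-tagged BRCT protein. Buffer was phosphate pH 7.3 with EDTA, DTT and Tween 20. Disruption of binding lowers the polarization signal.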
BRCT PPI red – BRCT-phosphoprotein interaction inhibition (red fluorophore). BRCT-phosphopeptide binding, red fluorescence polarization. Potency, µM (top dose mostly 76.9 µM), without a hit: at the highest dose activity change, negative = inhibition, usual class: inhibitors. hit rate 0.03% among 75,000. AID 892; note: % is set by controls: 0 for no effect and ±100 for the full control effect
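Fluorescence polarization: 100 nM His-tagged BRCA1 BRCT with 100 nM TAMRA-labelled phospho-BACH1 decapeptide, phosphate buffer pH 7.3 with 150 mM NaCl, DTT, 0.01% Tween 20; 12 min RT. Binding inhibition seen as FP decrease.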
ALOX15 inhib – blocks human 15-lipoxygenase activity. purified 15hLO-1, xylenol orange hydroperoxide absorbance. Potency, µM (doses to about 57.1 µM), for the others: at the highest dose activity change, negative = inhibition, most hits filed as inhibitors. P16050. hit rate 1.4% among 74,000; note: potency is the fitted concentration of half-maximal effect; % is set by controls: 0 for no effect and ±100 for the full control effect; nearly all actives have a fitted effect of over 55% in size
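Purified human 15hLO-1 (40 nM) in 25 mM Hepes pH 7.5, 0.01% Triton X-100, preincubated 15 min RT with compound, then 50 uM arachidonic acid for 6 min. Hydroperoxide read by ferrous/xylenol orange, 30 min; 573/405 nm absorbance ratio gave progress.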
Tau filament bind – binders of human tau filaments. P10636. recombinant tau filaments, thioflavin S fluorescence, 15 h; filaments grown with octadecylsulfate alongside compound. Potency, µM (titrated, usually from 57.1 µM), for the others: at the highest dose activity change, negative = inhibition. hit rate 2% among 71,000;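 note: potency is the fitted concentration of half-maximal effect; % is set by controls: 0 for no effect and ±100 for the full control effect; actives lower thioflavin S fluorescence by blocking filaments or displacing dye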
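Thioflavine S fluorescence (ex 450, em 510 nm) reports filaments formed from 1 uM human tau plus 30 uM ODS over 15 h at 37 C (10 mM HEPES pH 7.4, 100 mM NaCl, 5 mM DTT); compounds displacing dye or blocking filaments lower signal.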
DNA Pol III inh – blocks replication by bacterial DNA polymerase III holoenzyme; hit rate 0.25% among 71,000; AID 603; reconstituted DNA polymerase III holoenzyme replication, biochemical; Potency, µM (top dose mostly 57.1 µM), inactives show top-dose activity change, negative = inhibition; note: potency is the fitted concentration of half-maximal effect; % is set by controls: 0 for no effect and ±100 for the full control effect
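Reconstituted *E. coli* holoenzyme (0.35 nM Pol III, 1 nM beta, 154 nM SSB, 2 nM primase) was preincubated with compound for 15 min at RT. Synthesis on 1.4 nM ssM13Gori ran 35 min, then was stopped with PicoGreen/EDTA and read as dsDNA fluorescence.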
Numbers without * were called inactive; i = inactive; ? = inconclusive; . = not tested or not shown; [ ] = another dose, or the depositor's remark. Sampled rows, rich in hits. Any-hit rate of the full collection: about 3.3%. Calls come from the whole dose curve; as a rule, active = well fitted curve in the direction sought with a large enough effect; inconclusive = small, poorly fitted or top-dose-only effect, or another doubt; inactive = no such curve, though single readings can be large; an effect the other way counts as inactive or inconclusive.

SMILES | TsaE inh | BRCT inh green | BRCT PPI red | ALOX15 inhib | Tau filament bind | DNA Pol III inh
CC(C)N=c1cc2n(-c3ccc(Cl)cc3)c3ccccc3nc-2cc1Nc1ccc(Cl)cc1 | i | 0%[34.4 µM] | -1%[34.4 µM] | 1%[25.6 µM] | 0.13µM* | -7%[25.6 µM]
CC1CCC2C(=O)N3C(CCC(C)[C@H]3c3cccc(N4CCCC4=O)c3)C(=O)N2C1c1cccc(N2CCCC2=O)c1 (stereo partly specified) | . | -1%[15.4 µM] | 0%[15.4 µM] | 5%[11.4 µM] | . | .
Cc1cc(C)c(C#N)c(SCC(=O)c2cccs2)n1 | i | 0% | 1% | -8% | 2.5µM* | -13%
Nc1ccc(F)cc1F | i | -2% | 1% | -4% | -1% | -8%
O=c1c(-c2ccccc2)coc2cc(O)cc(O)c12 | . | -1%[3.08 µM] | ? | 3.2µM* | . | .
COc1ccc(NC(=O)c2c(OC)cccc2OC)c(OC)c1 | i | 1% | -1% | -3% | 16µM* | -1%
COc1ccc2c(=O)c3c(=O)n(Cc4ccco4)c(-c4ccc(C)cc4)nc3oc2c1 | i | -1% | -1% | -21% | 10µM* | -4%
N#CCCn1c(=O)c(CCc2ccccc2)nc2cnc(Nc3ccccc3)nc21 | i | 31% | 2% | -3% | 109% | -7%
O=C(Nc1ccc(F)cc1)N(CCCN1CCOCC1)Cc1cc2cc3c(cc2[nH]c1=O)OCCO3 | i | 1% | 0% | -10% | 12% | -1%
Clc1ccc2c(c1)N(CCCN1CCCC13CCCCC3)c1ccccc1S2 | i | -2%[15.4 µM] | 0%[15.4 µM] | 9%[11.4 µM] | -4%[11.4 µM] | -4%[11.4 µM]
CC(C)=CCC/C(C)=C/CO/N=C1/C[C@@H](O)[C@@H](O)[C@@H]2[C@@H]3C(=O)N(C[C@@H]4CCCO4)C(=O)[C@H]3CC[C@@H]12 | . | 0%[15.4 µM] | 1%[15.4 µM] | 1%[11.4 µM] | . | .
CC(C)(C)c1cc2c(O)c(c1)Cc1cc(C(C)(C)C)cc(c1O)Cc1cc(C(C)(C)C)cc(c1O)Cc1cc(C(C)(C)C)cc(c1O)Cc1cc(C(C)(C)C)cc(c1O)Cc1cc(C(C)(C)C)cc(c1O)Cc1cc(C(C)(C)C)cc(c1O)Cc1cc(C(C)(C)C)cc(c1O)C2 | i | -4%[15.4 µM] | 0%[15.4 µM] | 9%[11.4 µM] | 0%[11.4 µM] | 14%[11.4 µM]
CN(CCC(=O)O)S(=O)(=O)c1ccccc1 | i | 2%[15.4 µM] | -1%[15.4 µM] | 10%[11.4 µM] | 8%[11.4 µM] | 6%[11.4 µM]
COCCN(CCOC)c1nc(C)nc2c1nc(-c1ccccc1)n2CCN1CCOCC1 | i | 0% | -3% | 4% | 9% | -14%
O=C(c1ccco1)N1CCN(C(=O)c2cc(-c3ccncc3)nc3ccc(Br)cc23)CC1 | i | 1% | 0% | 5% | -19% | -1%
CC(C)C[C@@H](CC(=O)N[C@@H](CCCN)CC(=O)N[C@@H]1CCNC[C@H]1C(=O)N[C@H](CC(=O)N[C@@H](CCC(=O)O)CC(=O)O)Cc1ccccc1)NC(=O)[C@@H]1CCCC[C@H]1N | i | . | . | . | -6% | -4%
COCCn1c(=O)c(-c2cc(F)cc(F)c2)nc2cnc(Oc3cccc(Cl)c3)nc21 | i | 3% | -1% | 5% | 13µM* | -10%
COc1cc(NC(=O)C2CCCO2)c(OC)cc1NC(=O)c1ccccc1 (stereo unspecified) | i | 1% | 1% | -9% | 25µM* | 0%
COc1ccc(Br)cc1C1CC(=O)N2CN(C)CSC2=C1C#N (stereo unspecified) | i | -3% | 0% | ? | -6% | 0%
N#Cc1cc2sc3nc4ccccc4n3c2cc1C#N | i | -3% | 1% | 4% | 3% | 5%
O=c1oc2c(CN3CCCCCC3)c(O)ccc2cc1-c1nc2ccccc2[nH]1 | i | 32µM* | 2% | -16% | i | 94%
O=C1c2ccccc2C(=O)N1CCCSc1nc2ccccc2o1 | i | 1% | -3% | -11%[11.4 µM] | 4µM* | -2%[11.4 µM]
CCCC(=O)N(c1ccc2oc(=O)sc2c1)S(=O)(=O)c1ccccc1 | i | -1% | 0% | 25µM* | -13% | -4%
CCNc1oc(-c2cccc3ccccc23)nc1C#N | i | -3% | 0% | . | 72% | ?
CN(C)c1ccc(-c2nc(NCc3cccnc3)c3ccccc3n2)cc1 | i | 8% | -2% | 20µM* | i | -6%
Nc1c(S(N)(=O)=O)cc(S(N)(=O)=O)cc1S(N)(=O)=O | i | 0%[15.4 µM] | -1%[15.4 µM] | 2%[11.4 µM] | -4%[11.4 µM] | -16%[11.4 µM]
Cc1oc(/N=C/c2c(O)ccc3ccccc23)c(C#N)c1C | i | 1% | 0% | ? | 2.5µM* | -2%
